Laboratory results taken from PubChem BioAssay AID1159580 (chemical genetic matrix, 2015).
“And” between values parts separate entries of the source, which are not always exact repeats. Equal values may be shown once. Among all 5,500 compounds or so, about 2,000 (36%) were called active. Not shown: some 18% with an inconclusive outcome. Rule as the data show it: active = normalized growth mostly below about 0.91 (no sharp cut-off); inconclusive = no clear call, values can overlap the other calls; inactive = mostly above about 0.92. This is one part of the list.

Assay: chemical genetic growth profiling, strain panel (AID 1159580);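 also: tested at 20 µM; growth read once vehicle control cultures reached saturation at 30 °C; 1 = growth at the plate median or of vehicle wells; lower values mean less growth of the strain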
Conditions: S. cerevisiae deletion strains, growth OD

Measured: normalized growth

O=c1cc(-c2ccccc2)oc2c(O)c(O)ccc12
active: locus YDL192W, strain arf1, stronger effect = lower value 0.88 | locus YDR137W, strain rgp1, stronger effect = lower value 0.664 | locus YJL187C, strain SWE1 (second series), stronger effect = lower value 0.844
0.733 (active) and 1.08 (inactive): locus YJL095W, strain BCK1, stronger effect = lower value
inactive: locus YAL021C, strain ccr4, stronger effect = lower value 0.913 | locus YAL026C, strain drs2, stronger effect = lower value 0.977 | locus YAL030W, strain snc1, stronger effect = lower value 0.99 | locus YBL061C, strain skt5, stronger effect = lower value 0.995 | locus YBR009C, strain hhf1, stronger effect = lower value 0.98 | locus YBR021W, strain FUR4, stronger effect = lower value 0.955 | locus YBR023C, strain chs3, stronger effect = lower value 0.997 | locus YBR171W, strain sec66, stronger effect = lower value 0.964 | locus YBR229C, strain ROT2, stronger effect = lower value 0.974 | locus YBR231C, strain swc5, stronger effect = lower value 0.98 | locus YBR279W, strain paf1, stronger effect = lower value 0.99 | locus YCL011C, strain gbp2, stronger effect = lower value 0.984 | locus YCL016C, strain dcc1, stronger effect = lower value 0.98 | locus YCL029C, strain bik1, stronger effect = lower value 0.956 | locus YCL061C, strain MRC1, stronger effect = lower value 0.981 | locus YCL069W, strain vba3, stronger effect = lower value 0.985 | locus YCR088W, strain abp1, stronger effect = lower value 0.991 | locus YDL005C, strain med2, stronger effect = lower value 0.991 | locus YDL035C, strain GPR1, stronger effect = lower value 0.863 | locus YDL040C, strain nat1, stronger effect = lower value 0.992 | locus YDL074C, strain BRE1, stronger effect = lower value 0.808 | locus YDL101C, strain DUN1, stronger effect = lower value 0.948 | locus YDL185W, strain tfp1, stronger effect = lower value 0.972 | locus YDR001C, strain nth1, stronger effect = lower value 0.995 | locus YDR069C, strain doa4, stronger effect = lower value 0.936 | locus YDR101C, strain arx1, stronger effect = lower value 0.973 | locus YDR150W, strain NUM1, stronger effect = lower value 0.984 | locus YDR159W, strain sac3, stronger effect = lower value 0.971 | locus YDR162C, strain NBP2, stronger effect = lower value 0.834 | locus YDR195W, strain ref2 1.03 | locus YDR297W, strain sur2, stronger effect = lower value 0.988 | locus YDR318W, strain mcm21, stronger effect = lower value 0.991 | locus YDR334W, strain swr1, stronger effect = lower value 0.942 | locus YDR335W, strain msn5, stronger effect = lower value 0.979 | locus YDR388W, stronger effect = lower value 0.989 | locus YDR392W, strain spt3, stronger effect = lower value 1 | locus YDR502C, strain sam2, stronger effect = lower value 0.96 | locus YEL003W, strain gim4, stronger effect = lower value 0.983 | locus YEL037C, strain rad23, stronger effect = lower value 0.986 | locus YEL061C, strain CIN8 (second series), stronger effect = lower value 0.99 | locus YEL061C, strain CIN8, stronger effect = lower value 0.978 | locus YER015W, strain faa2, stronger effect = lower value 0.99 | locus YER016W, strain bim1, stronger effect = lower value 0.983 | locus YER110C, stronger effect = lower value 0.962 | locus YER111C, strain swi4, stronger effect = lower value 0.983 | locus YER155C, strain BEM2 (second series), stronger effect = lower value 0.982 | locus YER155C, strain BEM2, stronger effect = lower value 1.02 | locus YER167W, strain BCK2, stronger effect = lower value 1 | locus YFR010W, strain ubp6, stronger effect = lower value 0.944 | locus YGL078C, strain dbp3, stronger effect = lower value 0.98 | locus YGL086W, strain mad1, stronger effect = lower value 0.932 | locus YGL167C, strain pmr1, stronger effect = lower value 0.988 | locus YGL173C, strain kem1, stronger effect = lower value 0.975 | locus YGL227W, strain vid30, stronger effect = lower value 1 | locus YGL240W, strain doc1, stronger effect = lower value 0.956 | locus YGL248W, strain PDE1, stronger effect = lower value 0.923 | locus YGL253W, strain hxk2, stronger effect = lower value 0.99 | locus YGR135W, strain pre9, stronger effect = lower value 0.947 | locus YGR252W, strain gcn5, stronger effect = lower value 0.802 | locus YHR013C, strain ard1, stronger effect = lower value 0.951 | locus YHR027C, strain rpn1, stronger effect = lower value 0.983 | locus YHR030C, strain SLT2, stronger effect = lower value 0.98 and 1.06 | locus YHR079C, strain IRE1 (second series), stronger effect = lower value 0.988 | locus YHR079C, strain IRE1, stronger effect = lower value 1.05 | locus YHR094C, strain hxt1, stronger effect = lower value 0.99 | locus YHR129C, strain ARP1, stronger effect = lower value 0.93 | locus YHR142W, strain chs7, stronger effect = lower value 0.973 | locus YHR200W, strain rpn10, stronger effect = lower value 0.958 | locus YIL066C, strain RNR3, stronger effect = lower value 0.873 | locus YIL073C, strain SPO22, stronger effect = lower value 0.702 | locus YIL125W, strain kgd1, stronger effect = lower value 0.97 | locus YIR030C, strain dcg1, stronger effect = lower value 0.997 | locus YJL092W, strain hpr5, stronger effect = lower value 0.994 | locus YJL095W, strain BCK1 (second series), stronger effect = lower value 0.996 | locus YJL115W, strain asf1, stronger effect = lower value 0.971 | locus YJL129C, strain trk1, stronger effect = lower value 0.912 | locus YJL134W, strain LCB3, stronger effect = lower value 0.986 | locus YJL154C, strain vps35, stronger effect = lower value 0.984 | locus YJL164C, strain tpk1, stronger effect = lower value 0.985 | locus YJL166W, strain qcr8, stronger effect = lower value 0.994 | locus YJL168C, strain set2, stronger effect = lower value 0.981 | locus YJL187C, strain SWE1, stronger effect = lower value 0.975 | locus YJR043C, strain POL32, stronger effect = lower value 0.921
